# Reference: PMC7862700, “An all-to-all approach to the identification of sequence-specific readers for epigenetic DNA modifications on cytosine”
# What was measured:
# Assay in all cases: DAPPL (digital affinity profiling via proximity ligation, sequencing); 10 mM Tris-HCl pH 7.5, 50 mM NaCl, 1 mM DTT, 4% glycerol, room temperature, 30 min; GST-TFs on glutathione beads, 16-mer random dsDNA library, 0.1% formaldehyde crosslink after washing; high values mean tight binding
# FEV = target: T1, FEV (Homo sapiens, UniProt Q99581 1-238); details: protein: recombinant; tags: N-terminal GST; dsDNA, one strand shown
# T1 sequence: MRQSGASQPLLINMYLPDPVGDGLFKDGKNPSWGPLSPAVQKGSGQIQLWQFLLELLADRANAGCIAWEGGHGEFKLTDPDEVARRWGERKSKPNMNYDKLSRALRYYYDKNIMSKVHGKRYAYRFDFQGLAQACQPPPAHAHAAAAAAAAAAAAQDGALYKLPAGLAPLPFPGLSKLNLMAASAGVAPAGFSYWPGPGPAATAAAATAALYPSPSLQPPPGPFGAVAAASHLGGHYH
# Procedure, shortened: (§1)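 Human transcription factors fused to GST were expressed in yeast, captured on glutathione beads, given DNA barcodes and pooled with a GST-only negative control. Pools were incubated with 200 nmole of a 16-mer random double-stranded DNA library in Tris/NaCl/DTT/glycerol buffer at room temperature for 30 min. They were then washed, crosslinked with 0.1% formaldehyde, proximity-ligated (BsaI/T4 ligase, 1 h, 37 °C), PCR-amplified and sequenced on an Illumina NextSeq500. Binding signal is each 6-mer's read frequency for a factor divided by its frequency for the GST control.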
# ETV5 = ETV5 (Homo sapiens, UniProt P41161 1-510); details: protein: recombinant; tags: N-terminal GST; dsDNA, one strand shown
# Procedure, shortened: as §1
# HSF1 = HSF1 (Homo sapiens, UniProt Q00613 1-529); details: protein: recombinant; tags: N-terminal GST; chain copies: 3; dsDNA, one strand shown
# Procedure, shortened: as §1
# SPIC = target: T2, SPIC (Homo sapiens, UniProt Q8N5J4 1-248); details: protein: recombinant; tags: N-terminal GST; dsDNA, one strand shown
# T2 sequence: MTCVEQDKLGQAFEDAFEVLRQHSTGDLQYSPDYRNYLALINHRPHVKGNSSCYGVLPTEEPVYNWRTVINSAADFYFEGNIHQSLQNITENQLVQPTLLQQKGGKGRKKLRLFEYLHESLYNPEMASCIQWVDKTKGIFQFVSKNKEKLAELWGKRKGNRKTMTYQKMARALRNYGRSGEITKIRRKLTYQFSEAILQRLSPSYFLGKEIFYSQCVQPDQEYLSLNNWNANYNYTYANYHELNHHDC
# Procedure, shortened: as §1
# ELF4 = ELF4 (Homo sapiens, UniProt Q99607 1-663); details: protein: recombinant; tags: N-terminal GST; dsDNA, one strand shown
# Procedure, shortened: as §1
# ELK4 = target: T3, ELK4 (Homo sapiens, UniProt P28324-2 1-405); details: protein: recombinant; tags: N-terminal GST; dsDNA, one strand shown
# T3 sequence: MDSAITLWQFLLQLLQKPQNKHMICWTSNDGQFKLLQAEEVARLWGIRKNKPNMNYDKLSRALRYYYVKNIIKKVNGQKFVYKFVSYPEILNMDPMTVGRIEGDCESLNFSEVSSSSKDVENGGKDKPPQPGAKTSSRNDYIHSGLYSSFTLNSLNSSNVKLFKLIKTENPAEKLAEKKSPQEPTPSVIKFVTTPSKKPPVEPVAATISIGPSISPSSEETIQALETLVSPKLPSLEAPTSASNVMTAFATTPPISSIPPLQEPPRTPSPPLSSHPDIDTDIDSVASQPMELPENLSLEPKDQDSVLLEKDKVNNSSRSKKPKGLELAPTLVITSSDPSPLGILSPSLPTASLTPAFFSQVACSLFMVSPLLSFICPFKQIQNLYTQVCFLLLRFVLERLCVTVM
# Procedure, shortened: as §1
# ETV2 = target: T4, ETV2 (Homo sapiens, UniProt O00321 1-342); details: protein: recombinant; tags: N-terminal GST; dsDNA, one strand shown
# T4 sequence: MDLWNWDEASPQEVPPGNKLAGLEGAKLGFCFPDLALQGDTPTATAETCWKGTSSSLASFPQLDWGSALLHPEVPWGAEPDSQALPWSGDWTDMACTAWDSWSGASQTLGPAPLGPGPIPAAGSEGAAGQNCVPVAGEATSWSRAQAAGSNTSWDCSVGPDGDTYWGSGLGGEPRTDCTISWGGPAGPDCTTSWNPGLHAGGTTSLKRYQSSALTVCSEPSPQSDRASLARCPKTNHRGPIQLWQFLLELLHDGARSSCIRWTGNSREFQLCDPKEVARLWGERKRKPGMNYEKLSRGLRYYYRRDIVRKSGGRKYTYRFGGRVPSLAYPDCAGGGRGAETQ
# Procedure, shortened: as §1
# ELF3 = target: T5, ELF3 (Homo sapiens, UniProt P78545 1-371); details: protein: recombinant; tags: N-terminal GST; dsDNA, one strand shown
# T5 sequence: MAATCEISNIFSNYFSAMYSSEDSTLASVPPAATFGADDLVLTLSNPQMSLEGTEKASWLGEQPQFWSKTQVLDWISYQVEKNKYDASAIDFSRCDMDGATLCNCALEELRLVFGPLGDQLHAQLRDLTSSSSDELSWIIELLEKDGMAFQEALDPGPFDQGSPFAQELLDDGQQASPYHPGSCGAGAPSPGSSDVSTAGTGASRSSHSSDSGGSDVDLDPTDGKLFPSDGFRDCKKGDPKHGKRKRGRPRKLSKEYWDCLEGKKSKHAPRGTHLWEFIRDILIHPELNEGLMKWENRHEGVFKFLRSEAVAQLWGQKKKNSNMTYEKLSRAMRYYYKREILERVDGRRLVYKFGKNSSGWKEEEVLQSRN
# Procedure, shortened: as §1
# CRX = CRX (Homo sapiens, UniProt O43186 1-299); details: protein: recombinant; tags: N-terminal GST; dsDNA, one strand shown
# Procedure, shortened: as §1
# ETV1 = ETV1 (Homo sapiens, UniProt P50549 1-477); details: protein: recombinant; tags: N-terminal GST; dsDNA, one strand shown
# Procedure, shortened: as §1
# ERF = target: T6, ERF (Homo sapiens, UniProt P50548 1-548); details: protein: recombinant; tags: N-terminal GST; dsDNA, one strand shown
# T6 sequence: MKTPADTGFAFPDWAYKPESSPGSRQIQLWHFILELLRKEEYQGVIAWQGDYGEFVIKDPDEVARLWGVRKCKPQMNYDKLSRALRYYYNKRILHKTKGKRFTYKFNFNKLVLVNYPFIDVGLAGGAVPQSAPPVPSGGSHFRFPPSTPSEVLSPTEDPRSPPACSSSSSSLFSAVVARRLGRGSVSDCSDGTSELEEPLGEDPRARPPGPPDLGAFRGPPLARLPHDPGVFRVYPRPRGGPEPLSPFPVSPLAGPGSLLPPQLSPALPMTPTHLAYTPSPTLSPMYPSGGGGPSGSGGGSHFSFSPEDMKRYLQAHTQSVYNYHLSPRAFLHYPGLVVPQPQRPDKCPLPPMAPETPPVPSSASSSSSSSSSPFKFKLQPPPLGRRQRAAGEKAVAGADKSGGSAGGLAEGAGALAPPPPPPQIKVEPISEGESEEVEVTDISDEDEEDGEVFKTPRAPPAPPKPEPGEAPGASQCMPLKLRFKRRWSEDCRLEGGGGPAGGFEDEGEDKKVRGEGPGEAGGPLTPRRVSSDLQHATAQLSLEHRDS
# Procedure, shortened: as §1
# ETV3L = target: T7, ETV3L (Homo sapiens, UniProt Q6ZN32 1-361); details: protein: recombinant; tags: N-terminal GST; dsDNA, one strand shown
# T7 sequence: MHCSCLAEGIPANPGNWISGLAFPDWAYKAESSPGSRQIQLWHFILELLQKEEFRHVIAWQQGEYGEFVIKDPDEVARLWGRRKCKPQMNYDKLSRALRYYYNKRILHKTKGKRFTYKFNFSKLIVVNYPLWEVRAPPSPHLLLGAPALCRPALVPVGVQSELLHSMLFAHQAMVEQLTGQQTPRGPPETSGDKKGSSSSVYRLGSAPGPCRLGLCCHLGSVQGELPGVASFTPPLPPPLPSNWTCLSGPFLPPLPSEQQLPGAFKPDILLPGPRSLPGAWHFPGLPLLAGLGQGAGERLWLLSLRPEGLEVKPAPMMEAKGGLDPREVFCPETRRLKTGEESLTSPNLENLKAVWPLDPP
# Procedure, shortened: as §1
# ETS2 = target: T8, ETS2 (Homo sapiens, UniProt P15036 1-469); details: protein: recombinant; tags: N-terminal GST; dsDNA, one strand shown
# T8 sequence: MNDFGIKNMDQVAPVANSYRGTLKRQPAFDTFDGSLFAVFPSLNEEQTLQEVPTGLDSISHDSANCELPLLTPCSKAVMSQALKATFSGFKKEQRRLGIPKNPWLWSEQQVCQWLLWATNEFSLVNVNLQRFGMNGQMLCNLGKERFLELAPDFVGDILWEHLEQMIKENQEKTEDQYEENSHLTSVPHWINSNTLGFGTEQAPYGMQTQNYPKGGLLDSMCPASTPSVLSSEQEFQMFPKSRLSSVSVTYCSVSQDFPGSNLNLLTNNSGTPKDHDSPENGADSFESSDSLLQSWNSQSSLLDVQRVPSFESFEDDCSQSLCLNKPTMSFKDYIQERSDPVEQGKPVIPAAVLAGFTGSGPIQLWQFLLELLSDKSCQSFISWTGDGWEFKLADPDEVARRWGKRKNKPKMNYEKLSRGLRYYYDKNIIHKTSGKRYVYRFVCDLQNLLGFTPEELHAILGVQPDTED
# Procedure, shortened: as §1
# SPDEF = target: T9, SPDEF (Homo sapiens, UniProt O95238 1-335); details: protein: recombinant; tags: N-terminal GST; dsDNA, one strand shown
# T9 sequence: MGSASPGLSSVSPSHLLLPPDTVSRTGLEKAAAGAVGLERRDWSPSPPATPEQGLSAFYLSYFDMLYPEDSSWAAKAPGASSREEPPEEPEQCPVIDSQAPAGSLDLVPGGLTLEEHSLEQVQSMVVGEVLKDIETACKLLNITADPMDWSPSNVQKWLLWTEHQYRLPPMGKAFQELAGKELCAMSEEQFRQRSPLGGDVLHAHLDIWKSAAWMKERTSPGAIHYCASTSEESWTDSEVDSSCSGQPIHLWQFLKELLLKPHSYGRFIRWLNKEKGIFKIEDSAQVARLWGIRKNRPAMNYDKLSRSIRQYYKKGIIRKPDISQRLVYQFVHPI
# Procedure, shortened: as §1
# ETV7 = target: T10, ETV7 (Homo sapiens, UniProt Q9Y603 1-341); details: protein: recombinant; tags: N-terminal GST; dsDNA, one strand shown
# T10 sequence: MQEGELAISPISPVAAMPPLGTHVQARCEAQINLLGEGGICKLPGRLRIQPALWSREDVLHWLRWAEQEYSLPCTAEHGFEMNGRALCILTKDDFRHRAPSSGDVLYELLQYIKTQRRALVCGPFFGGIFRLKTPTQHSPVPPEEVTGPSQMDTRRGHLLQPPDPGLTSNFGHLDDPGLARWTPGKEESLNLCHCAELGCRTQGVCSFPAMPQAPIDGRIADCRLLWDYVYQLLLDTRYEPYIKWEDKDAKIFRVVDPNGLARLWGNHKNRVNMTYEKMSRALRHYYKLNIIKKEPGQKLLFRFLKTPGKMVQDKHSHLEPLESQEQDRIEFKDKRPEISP
# Procedure, shortened: as §1
# ELF5 = target: T11, ELF5 (Homo sapiens, UniProt Q9UKW6-2 1-255); details: protein: recombinant; tags: N-terminal GST; dsDNA, one strand shown
# T11 sequence: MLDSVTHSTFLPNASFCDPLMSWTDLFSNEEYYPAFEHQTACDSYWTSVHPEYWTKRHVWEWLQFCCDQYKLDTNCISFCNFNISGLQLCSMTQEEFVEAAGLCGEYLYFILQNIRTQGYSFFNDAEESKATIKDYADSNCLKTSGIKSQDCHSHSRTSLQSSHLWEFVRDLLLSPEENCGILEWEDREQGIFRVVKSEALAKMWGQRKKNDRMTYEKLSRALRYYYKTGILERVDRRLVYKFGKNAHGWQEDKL
# Procedure, shortened: as §1
# ETV3 = target: T12, ETV3 (Homo sapiens, UniProt P41162-2 1-143); details: protein: recombinant; tags: N-terminal GST; dsDNA, one strand shown
# T12 sequence: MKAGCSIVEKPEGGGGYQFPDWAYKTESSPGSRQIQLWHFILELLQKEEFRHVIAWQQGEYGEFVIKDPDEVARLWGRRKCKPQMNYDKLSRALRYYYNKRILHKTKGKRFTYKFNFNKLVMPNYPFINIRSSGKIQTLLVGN
# Procedure, shortened: as §1
# ETV6 = ETV6 (Homo sapiens, UniProt P41212 1-452); details: protein: recombinant; tags: N-terminal GST; dsDNA, one strand shown
# Procedure, shortened: as §1
# Sequence of ELF4 (Q99607 whole entry): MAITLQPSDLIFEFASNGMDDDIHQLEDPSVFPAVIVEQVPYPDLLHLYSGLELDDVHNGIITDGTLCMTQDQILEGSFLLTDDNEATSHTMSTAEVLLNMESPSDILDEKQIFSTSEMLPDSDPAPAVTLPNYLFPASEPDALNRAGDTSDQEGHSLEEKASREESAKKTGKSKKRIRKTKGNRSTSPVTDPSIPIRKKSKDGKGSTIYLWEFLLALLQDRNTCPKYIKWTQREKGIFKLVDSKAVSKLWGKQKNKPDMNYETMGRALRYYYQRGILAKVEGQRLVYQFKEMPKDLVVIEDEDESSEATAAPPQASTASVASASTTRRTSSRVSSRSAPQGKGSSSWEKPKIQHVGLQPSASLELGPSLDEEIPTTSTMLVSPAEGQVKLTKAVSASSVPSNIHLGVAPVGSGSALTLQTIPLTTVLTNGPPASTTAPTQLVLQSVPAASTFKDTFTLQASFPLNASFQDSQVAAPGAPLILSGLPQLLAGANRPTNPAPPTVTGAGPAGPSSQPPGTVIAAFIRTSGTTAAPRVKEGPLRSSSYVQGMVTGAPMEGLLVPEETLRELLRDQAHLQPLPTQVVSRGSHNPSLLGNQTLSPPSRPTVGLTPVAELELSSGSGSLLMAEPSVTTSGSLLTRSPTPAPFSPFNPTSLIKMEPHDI
# Sequence of ETV1 (P50549 whole entry): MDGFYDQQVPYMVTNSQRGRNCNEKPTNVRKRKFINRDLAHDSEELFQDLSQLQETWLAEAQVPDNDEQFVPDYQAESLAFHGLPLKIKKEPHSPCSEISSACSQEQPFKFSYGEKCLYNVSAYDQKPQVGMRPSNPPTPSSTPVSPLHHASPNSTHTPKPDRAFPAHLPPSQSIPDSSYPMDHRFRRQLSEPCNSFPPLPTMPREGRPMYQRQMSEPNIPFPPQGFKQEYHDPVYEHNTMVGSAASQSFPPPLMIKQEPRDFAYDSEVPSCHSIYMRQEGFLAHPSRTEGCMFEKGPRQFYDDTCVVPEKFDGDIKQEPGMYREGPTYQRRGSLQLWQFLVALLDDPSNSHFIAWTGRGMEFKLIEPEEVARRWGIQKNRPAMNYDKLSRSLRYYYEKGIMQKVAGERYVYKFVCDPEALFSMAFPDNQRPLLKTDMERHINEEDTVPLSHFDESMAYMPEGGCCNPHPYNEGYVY
# Sequence of CRX (O43186 whole entry): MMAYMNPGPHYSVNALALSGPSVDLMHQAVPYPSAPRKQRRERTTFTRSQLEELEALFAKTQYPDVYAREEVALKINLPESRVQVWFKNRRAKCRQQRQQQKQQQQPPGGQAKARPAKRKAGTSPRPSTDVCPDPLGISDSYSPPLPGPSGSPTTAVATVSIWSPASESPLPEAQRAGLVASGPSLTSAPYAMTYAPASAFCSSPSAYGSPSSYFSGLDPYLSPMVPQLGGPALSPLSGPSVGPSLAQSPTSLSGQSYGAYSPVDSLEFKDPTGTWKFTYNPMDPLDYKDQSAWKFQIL
# Sequence of ETV5 (P41161 whole entry): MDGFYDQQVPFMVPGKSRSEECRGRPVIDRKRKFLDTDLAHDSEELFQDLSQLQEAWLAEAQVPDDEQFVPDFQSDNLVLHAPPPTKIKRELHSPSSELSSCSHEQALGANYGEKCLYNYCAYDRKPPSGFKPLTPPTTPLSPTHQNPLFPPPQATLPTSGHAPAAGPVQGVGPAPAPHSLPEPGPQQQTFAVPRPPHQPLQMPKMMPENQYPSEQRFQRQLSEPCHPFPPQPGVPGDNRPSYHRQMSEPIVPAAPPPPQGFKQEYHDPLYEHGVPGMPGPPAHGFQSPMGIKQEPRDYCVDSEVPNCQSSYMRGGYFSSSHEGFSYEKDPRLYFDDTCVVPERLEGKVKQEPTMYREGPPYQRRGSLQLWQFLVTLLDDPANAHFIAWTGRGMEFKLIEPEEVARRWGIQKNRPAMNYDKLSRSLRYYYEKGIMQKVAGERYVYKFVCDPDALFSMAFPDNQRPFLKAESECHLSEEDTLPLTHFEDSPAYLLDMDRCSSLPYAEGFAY
# Sequence of ETV6 (P41212 whole entry): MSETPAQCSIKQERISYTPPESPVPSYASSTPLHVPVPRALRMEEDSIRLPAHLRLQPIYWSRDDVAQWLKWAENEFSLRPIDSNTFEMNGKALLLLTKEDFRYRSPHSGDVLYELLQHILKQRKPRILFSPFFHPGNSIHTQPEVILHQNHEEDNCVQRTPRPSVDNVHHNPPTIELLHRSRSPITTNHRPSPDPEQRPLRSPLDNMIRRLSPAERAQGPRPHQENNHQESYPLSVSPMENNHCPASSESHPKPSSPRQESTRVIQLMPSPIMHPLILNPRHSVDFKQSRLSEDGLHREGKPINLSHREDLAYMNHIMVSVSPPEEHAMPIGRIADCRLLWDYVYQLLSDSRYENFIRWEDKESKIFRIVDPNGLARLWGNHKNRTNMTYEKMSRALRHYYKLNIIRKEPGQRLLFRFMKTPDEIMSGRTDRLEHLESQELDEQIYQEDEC
# Sequence of HSF1 (Q00613 whole entry): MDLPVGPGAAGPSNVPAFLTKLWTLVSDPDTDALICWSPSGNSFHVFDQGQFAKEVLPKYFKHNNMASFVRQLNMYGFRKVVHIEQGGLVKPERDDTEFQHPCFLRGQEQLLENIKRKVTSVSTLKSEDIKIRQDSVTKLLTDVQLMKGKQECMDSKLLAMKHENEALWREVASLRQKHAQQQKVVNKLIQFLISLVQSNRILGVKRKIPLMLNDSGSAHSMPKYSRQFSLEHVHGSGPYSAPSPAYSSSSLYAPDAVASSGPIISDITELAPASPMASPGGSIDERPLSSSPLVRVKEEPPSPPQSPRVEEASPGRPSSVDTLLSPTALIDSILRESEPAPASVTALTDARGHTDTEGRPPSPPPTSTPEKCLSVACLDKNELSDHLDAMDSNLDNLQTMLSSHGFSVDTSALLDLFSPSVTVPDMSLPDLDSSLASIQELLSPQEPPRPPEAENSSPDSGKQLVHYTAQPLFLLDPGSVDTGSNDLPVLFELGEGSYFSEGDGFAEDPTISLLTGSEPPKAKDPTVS
sequence,measurement,setting,value
AACTCA,binding signal,FEV,"1.26 fold enrichment (6-mer frequency, TF over GST control)"
same,binding signal,ETV5,"1.25 fold enrichment (6-mer frequency, TF over GST control)"
same,binding signal,HSF1,"1.14 fold enrichment (6-mer frequency, TF over GST control)"
same,binding signal,SPIC,"1.2 fold enrichment (6-mer frequency, TF over GST control)"
same,binding signal,ELF4,"1.27 fold enrichment (6-mer frequency, TF over GST control)"
same,binding signal,ELK4,"1.21 fold enrichment (6-mer frequency, TF over GST control)"
same,binding signal,ETV2,"1.22 fold enrichment (6-mer frequency, TF over GST control)"
same,binding signal,ELF3,"1.15 fold enrichment (6-mer frequency, TF over GST control)"
same,binding signal,CRX,"1.12 fold enrichment (6-mer frequency, TF over GST control)"
same,binding signal,ETV1,"1.24 fold enrichment (6-mer frequency, TF over GST control)"
same,binding signal,ERF,"1.18 fold enrichment (6-mer frequency, TF over GST control)"
same,binding signal,ETV3L,"1.18 fold enrichment (6-mer frequency, TF over GST control)"
same,binding signal,ETS2,"1.28 fold enrichment (6-mer frequency, TF over GST control)"
same,binding signal,SPDEF,"1.22 fold enrichment (6-mer frequency, TF over GST control)"
same,binding signal,ETV7,"1.2 fold enrichment (6-mer frequency, TF over GST control)"
same,binding signal,ELF5,"1.22 fold enrichment (6-mer frequency, TF over GST control)"
same,binding signal,ETV3,"1.26 fold enrichment (6-mer frequency, TF over GST control)"
same,binding signal,ETV6,"1.34 fold enrichment (6-mer frequency, TF over GST control)"
